The values that follow come from PubChem BioAssay AID651815 (National Center for Advancing Translational Sciences (NCATS), 2012).

SMILES strings stand for the structures. Several values for one entry are separate records, joined by “and”; a condition that tells them apart may be missing. Identical values can stand only once. About 1,100 (52%) of roughly 2,100 compounds were called active. About 29% were inconclusive and are not listed. The call rests on the fitted dose curve; in most records, active means well fitted inhibition curve with a large enough effect; inconclusive means small, poorly fitted or top-dose-only effect; inactive means no such curve, though single readings can be large or run the other way. So high a share suggests a set chosen from earlier hits. This is one part of the list.
Potency means the concentration at half of the fitted maximal effect.

DNA dC->dU-editing enzyme APOBEC-3F (Homo sapiens), sequence (Q8IUX4 whole entry, looked up): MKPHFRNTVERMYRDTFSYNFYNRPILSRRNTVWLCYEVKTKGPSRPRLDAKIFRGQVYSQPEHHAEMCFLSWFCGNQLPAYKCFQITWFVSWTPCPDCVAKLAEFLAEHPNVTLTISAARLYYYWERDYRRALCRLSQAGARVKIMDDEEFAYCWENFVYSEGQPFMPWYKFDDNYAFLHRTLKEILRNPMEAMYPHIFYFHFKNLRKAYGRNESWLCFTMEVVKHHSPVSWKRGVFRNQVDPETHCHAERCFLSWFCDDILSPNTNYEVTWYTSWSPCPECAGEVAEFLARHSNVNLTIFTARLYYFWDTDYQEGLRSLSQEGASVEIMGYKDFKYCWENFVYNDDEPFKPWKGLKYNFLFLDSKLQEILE

The target of this assay is DNA dC->dU-editing enzyme APOBEC-3F (Homo sapiens) (UniProt Q8IUX4). Nature of the assay: qHTS for inhibitors of Vif-A3F interactions: Cherry picks counterscreen. Further: nearly all actives have a fitted effect of over 65% in size. Conditions: HeLa A3F-eYFP/Vif cells, eYFP fluorescence, 24 h; series mostly up to 46.1 µM. An outline of the steps:
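HeLa cells stably expressing A3F-eYFP and Vif, cultured overnight, then treated 24 h at 37 degrees C with compounds at several concentrations; yellow fluorescence (488 nm Ex/500-530 nm Em) imaged on Acumen; MG132 positive control.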
For orientation: qHTS replaces the single test concentration by a dilution series.
Consider `CCCN1C=CC(=CC=C(C#N)C#N)C=C1`, for which the Potency was 17.7 µM (active). The value for `N#C/C(N=Nc1ccccc1O)=N\Nc1ccccc1O` was 5.17 µM (active); that for `Nc1c(C(=O)Nc2nccs2)sc2nc(-c3cccs3)cc(C(F)(F)F)c12` was 11.2 µM (active); that for `CN(C)c1ccc(C=Cc2nccc3ccccc23)cc1` was 14 µM (active).

As to `Cc1ccc2[nH]c(C(=O)NN=C3CCCCC3)c(-c3ccccc3)c2c1`, the Potency result was “inactive”. As for `O=C(Cn1cnc2c(cnn2-c2ccc(F)cc2)c1=O)NCc1ccco1`, the Potency is 9.94 µM (active). For the compound `COc1ccc(NC(=O)CSc2nc3c(oc4ccccc43)c(=O)n2Cc2ccco2)cc1Cl`, the Potency was 18.4 µM (active).

Turning to `Cc1ccc(/C=N/NC(=O)C2COc3ccccc3O2)s1` (configuration not stated), the Potency was 4.98 µM (active). Turning to `C=CCN1C(=O)c2cccc3c(N4CCCCC4)ccc(c23)C1=O`, the Potency was 16.4 µM (active). The same measure for `CC1=C(n2nnc3ccccc32)C(c2ccccc2)C(C#N)=C(N)O1` (configuration not stated): “inactive”; for `CC1=CC(C)(C)NC(=S)N1c1ccc2ccccc2c1`: “inactive”. The same measure for `CS(=O)(=O)N1N=C(c2ccccc2)CC1c1ccc2c(c1)OCO2` (configuration not stated): 14 µM (active); for `CCOc1ccccc1Nc1nnc(-c2cc3cc(Cl)ccc3oc2=O)s1`: 5.17 µM (active); for `CN1C2CCC1/C(=C/c1cccn1C)C(=O)/C2=C\c1cccn1C`: 18.4 µM (active). As for `CCSC1=N/C(=C\C=C2/Oc3ccccc3N2CC)C(=O)S1`, the Potency is 14.6 µM (active).

For `CCOC(=O)c1c(NC(=O)c2ccc(S(=O)(=O)N3CCC(C)CC3)cc2)sc2c1CCN(C)C2`, the Potency was 18.4 µM (active). Regarding `COc1ccc(-c2cnc3c(NC=O)cc(-c4ccccc4)cn23)cc1OC`, the Potency was 1.77 µM (active). The same measure for `Cc1ccc2nc(/C(C#N)=C\c3ccc([N+](=O)[O-])o3)[nH]c2c1`: 10.3 µM (active).

In the case of `CC1CCN(C(=O)C(C)Sc2nc(-c3ccccc3)cc(C(F)(F)F)n2)CC1` (configuration not stated), the Potency result was “inactive”. The value for `O=C(Nc1ccccc1OC(=O)c1ccccc1)c1ccccc1` was 15.8 µM (active); that for `COc1cccc(C2=CC(c3ccccc3)n3nnnc3N2)c1` (configuration not stated) was 1.98 µM (active).

Regarding `N#C/C(=C/c1ccc(N2CCOCC2)o1)c1ccc(Cl)cc1`, the Potency is 4.61 µM (active). The value for `C=CCSc1nc2ccccc2n1C(=O)/C=C/c1cc(OC)c(OC)c(OC)c1` was 6.27 µM (active); that for `COc1cc(/C=C2\SC(=S)N(NC(=O)c3ccccc3OC)C2=O)ccc1O` was “inactive”; that for `Nc1c(C(=O)Nc2ccc(F)cc2)sc2nc(-c3cccs3)cc(C(F)(F)F)c12` was 2.91 µM (active). The same measure for `C[n+]1ccc(/C=C/c2cc[n+](C)c3ccccc23)c2ccccc21`: “inactive”; for `Cc1cc(NC(=O)CSc2nc(-c3cccs3)nc3ccccc23)no1`: 0.994 µM (active). As to `Nc1c(C(=O)c2ccc(Cl)cc2)sc2nc3c(cc12)CCC3`, the Potency is 18.4 µM (active). The value for `OCCCn1c(C2CCCN2c2nc(-c3ccc(Cl)cc3)cs2)nc2cc(Cl)c(Cl)cc21` (configuration not stated) was “inactive”. The value for `CCOC(=O)Cn1c(=O)c(-c2cc(Br)ccc2N)nc2ccccc21` was 11.6 µM (active).

For `N#CC(C(=S)Nc1ccccc1)c1nc2ccccc2[nH]1` (configuration not stated), the Potency result is “inactive”.

As for `CCN(CC)c1nc(C=Cc2ccc(N(C)C)cc2)c2nccnc2n1`, the Potency is 0.58 µM (active).

Regarding `CO/N=C\CC(=O)Nc1ccc(Oc2ccccc2)cc1`, the Potency was 1.98 µM (active). The same measure for `CN(C)c1ccc(C=C2SC(=S)NC2=O)cc1`: 7.04 µM (active); for `CCc1ccc(N=Nc2ccc(O)c3[nH]cnc23)cc1`: 8.2 µM (active); for `COc1cc(/C=C(/C#N)c2nc3ccccc3[nH]2)ccc1OC(=O)c1ccco1`: “inactive”. The value for `Nc1nc2n[nH]nc2c(=O)[nH]1` was 9.2 µM (active) and 3.96 µM (active); that for `COc1cccc(NC(=O)c2sc3nc(C)c(C(=O)Nc4ccc(C)cc4C)c(-c4ccco4)c3c2N)c1` was “inactive”; that for `Cc1ccc(/C=C2/NC(=O)N(Cc3ccccc3F)C2=O)s1` was 4.11 µM (active).

With `Cc1nc2c3cc(F)ccc3n(Cc3ccccc3)c2s1`, the Potency was 6.27 µM (active). The value for `CN1C(=O)C(O)(C2COC(C)(C)CC2=O)c2cc(Br)ccc21` (configuration not stated) was “inactive”. As for `c1ccc2c(c1)nc(NCC1CCCO1)c1nnnn12` (configuration not stated), the Potency was 18.4 µM (active). The value for `Cc1cc(/C=N/NC(=O)c2cc3ccccc3o2)c(C)n1C` was “inactive”. The same measure for `COc1cccc(Nc2nc(Nc3ccc(Cl)c(C(=O)O)c3)nc(C)c2[N+](=O)[O-])c1`: “inactive”. The value for `Cc1ccc2c(/C=C/c3c[nH]c4ccccc34)ccnc2c1C` was 8.2 µM (active). Consider `Cn1cccc1/C=C1\SC(=Nc2cccc(O)c2)NC1=O`, for which the Potency is 17.7 µM (active). For the compound `O=c1[nH]c(CN2CCN(c3ccccc3)CC2)nc2scc(-c3ccccc3)c12`, the Potency was 16.4 µM (active). The value for `CCOc1ccc(N/C=C/C(=O)c2cc(OC)c(OC)c(OC)c2)cc1` was 15.8 µM (active); that for `COc1cc(OC)c(OC)cc1/C=C1\CC(C)C/C(=C\c2cc(OC)c(OC)cc2OC)C1=O` (configuration not stated) was 18.4 µM (active); that for `NC(=S)N/N=C/c1ccccc1OC(=O)/C=C/c1ccccc1` was “inactive”.

`C=CCOc1c(Cl)cc(C(=S)N2CCCC2)cc1OCC`: the Potency was 14 µM (active). The value for `Cc1cc(C)cc(NC(=O)/C=C/c2ccc([N+](=O)[O-])s2)c1` was 16.4 µM (active). In the case of `Nc1ccc(/C=C/c2cc(Cl)nc3ccccc23)cc1`, the Potency is 23.1 µM (active). The value for `O=c1c2ccccc2nc(/C=C/c2ccc([N+](=O)[O-])o2)n1CCCO` was 23.1 µM (active); that for `O=C(N=c1ccn(-c2nc3ccccc3nc2NS(=O)(=O)c2ccc(Cl)cc2)cc1)c1cccs1` was 16.4 µM (active). The same measure for `COc1cc(C(=O)Nc2ccc(C)cc2)c2ccccc2n1`: 1.77 µM (active); for `Cc1nc(CSc2nsc(/C=C/N(C)C)c2C#N)cs1`: “inactive”. In the case of `C=CCSc1nc2sc3c(c2c(=O)n1CC)CCC3`, the Potency entry was “inactive”. The same measure for `CCOC(=O)Nc1cc2c(c(N)n1)N=C(c1ccccc1)CN2`: 0.116 µM (active); for `Cc1ccnc(NC(=O)Nc2ccc3c(c2)N(C)C(=O)CS3)c1`: 23.1 µM (active); for `CCOC(=O)c1[nH]c(C)c(C(=O)Nc2ccccc2F)c1C`: 3.14 µM (active). The value for `Cc1cc(C)nc(-n2nc(C)cc2NC(=O)c2ccc(F)cc2F)n1` was “inactive”.
